Assay results as given in the supplement of paper PMC6555819.

Assays:
Assay in all cases: PBM binding z-score (relative to random genomic background probes); higher = stronger binding; sequences stand for … in GC…GCGATTGACAGCGTAGAATGAAGG
[1] = test system: RARb homodimer (NR concentration 270 nM)
Method in brief: (§1)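 Regression normalization was applied to scanned fluorescence from custom Agilent 4×180K protein-binding microarrays. Before scanning, arrays were incubated 1 h with ligand-free nuclear receptor dimers, and binding was detected with antibodies against each partner (one per run). Binding z-scores use the random background probes as reference.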

[2] = test system: RARg:RXRa (NR concentration 270 nM, RXRa partner concentration 90 nM)
Method in brief: as §1

[3] = test system: RARg homodimer (NR concentration 270 nM)
Method in brief: as §1

[4] = test system: RXRa DBDmut IVT, anti-RXR (DBD mutation: RXRa K156A/R161A, NR concentration 90 nM)
Method in brief: as §1

[5] = test system: RXRa homodimer (NR concentration 180 nM)
Method in brief: as §1

[6] = test system: THRa:RXRa (NR concentration 90 nM, RXRa partner concentration 90 nM)
Method in brief: as §1

[7] = test system: THRa homodimer (NR concentration 90 nM)
Method in brief: as §1

[8] = test system: VDR homodimer (NR concentration 270 nM)
Method in brief: as §1

Sequence	PBM binding z-score [1]	PBM binding z-score [2]	PBM binding z-score [3]	PBM binding z-score [4]	PBM binding z-score [5]	PBM binding z-score [6]	PBM binding z-score [7]	PBM binding z-score [8]
GCTTACGGGTCAAAGGTGATAGCATGAATAGAAT	2.94	5.62	4.21	2.43	7.79	3.15	-0.0269	1.07
CTCGAAAGGTCGTACTCAGGTGAGTATACCAAAC	2.52	4.96	3.87	2.42	4.91	3.89	0.987	1.47
ATATGTAGGTTTCATCCGGGTCATTCAGGCTATG	2.53	1.62	0.901	1.35	2.07	3.22	2.18	3.21
ATATGTTGGTTAAGGGTCATTCAGGTTGGTTCGC	3.84	4.07	3.25	2.11	4.9	3.25	2.24	4.89
CCTTACGGGTCACGAGGATATAGCACGACGAGCG	3.37	5.53	5.26	0.944	6.1	3.16	0.656	0.89
CCTTACGGGTCACGCCAGGTTATAGCATCGGAGT	3.89	5.65	5.54	1.75	6.22	5.03	0.956	0.985
AGATTGAGGTTATACGTAGATCAGGGAAGAAAGT	0.842	1.71	0.96	1.28	2.2	2.24	0.943	0.908
TCTTGTAGATCAATAGAGGTCAAGAAAGTGCGCT	4.21	3.92	3.84	0.858	4.46	4.17	0.941	2.12
CCCAGTAGGTTATGGGGCATTCAGGCAACGGTGA	0.987	0.653	0.48	-1.2	0.869	0.512	-0.000965	0.0729
CCTGCTAGGTCAGTGGTCAGCTAAAGCAGCTCGC	2.63	2.56	3.82	0.821	0.693	1.51	0.454	-0.319
CCTGACGGGTCAAGGTTATAGCACGGGTGGTACG	3.21	4.37	4.65	0.202	4.64	2.63	0.682	1.34
GCATTTAGGTAATACAAGGTGAAAGTCCGATTGT	1.06	0.319	0.48	0.617	0.375	3.89	1.59	0.0936
TACACAGGGTCAAAGGCCAGAGTACGAATGTCGA	3.22	5.65	5.36	3	7.62	3.5	0.79	3.23
CGAATTAGGTCAAGGACAGTGAATCTCCGCACGC	3.29	3.94	4.46	1.46	2.97	3.53	2.81	0.373
GCTTACGGGTCAACGGTTATAGCATGAATAGAAT	2.84	4.92	4.66	2.06	5.29	2.59	-0.0988	0.695
TGTCAAAGTTCAAAGGTAACGGAAGTATCCACAC	3.76	6.56	5.94	4.29	7.52	2.99	0.158	4.06
CAAACTAGGTCAACAGGTCAAAGTCCGCTTCCCG	4.94	6.85	6.36	2.45	5.98	3.78	1.9	2.78
ATCTCTAGGTAAAGATAGTTCAGTTAATGCAAAT	1.19	0.937	0.915	0.536	0.419	1.27	0.471	0.927
AGAATGAGGTTAAGATCGGGGAAACAGAATACAT	0.944	2.19	1.53	1.28	2.25	2.54	0.927	0.542

Sequence	PBM binding z-score [1]	PBM binding z-score [2]	PBM binding z-score [3]	PBM binding z-score [4]	PBM binding z-score [5]	PBM binding z-score [6]	PBM binding z-score [7]	PBM binding z-score [8]
TCTGCCAGGTCAGTTGGTCAGCTAACGAGCTGCC	2.77	2.86	3.55	0.569	1.12	2.11	0.521	-0.514
TTACCAGGGTGAGCTGAGGTCGTTGATCCAACTC	1.24	1.08	0.39	-0.148	1.37	4.67	1.57	2.47
CCTTACGCGTCACTGACAGGTTATAGCATTTGGA	0.655	0.439	0.151	1	0.414	0.506	0.512	0.287
AGTGAAAGTTCACTAGGTAACGTAAGATTCAGCT	3.4	4.46	5.32	3.84	3.77	1.96	-0.00547	3.15
TTACCAAGGTGAAGGTCTTTGATCCCTCTGTAGA	0.775	0.2	0.513	-0.154	0.759	1.73	0.592	-0.396
CGTCCAAGGACAGAGAGGTCAGTGAATGCCGAGT	4	3.21	3.98	1.29	2.11	3.27	1.69	2.7
TCTAGTTGGTCAAAGGTTACACACTCGAAATGCG	2.96	4.04	2.46	1.54	4.59	2.37	1.01	1.23
CGTCCAAGGTTAGAGAGGTCAGTGAATGCCGAGT	4.23	3.53	4.13	1.67	3.43	3.22	1.3	3.15
GGAACGAGGGCAAAGTTGATAGTATCTGTCGACG	1.24	2.08	1.84	2.59	1.68	1.36	0.0529	1.64
CCTACTGGGCCATTCAGAAGTCATTGATCATATG	-0.105	0.0962	0.226	-0.00725	-0.479	-0.404	-0.643	-0.285
CGAACGAGGGCATGAGATGATAGCAAATGCCGAT	0.674	1.28	1.64	1.82	0.882	0.979	-0.224	0.831
CCGAGTAGGTTATGGGGCTTTCAGGCAACGGTGA	0.416	0.0177	0.1	-0.273	0.293	0.519	0.657	0.00532
GCTGCTAGATCAGGTTGGTCAGCTAACGGGTACG	-0.151	-0.607	-0.66	-0.411	-0.416	-0.611	-0.864	0.19
ACTATTAGTTGACTGAGGGCAACCGATACGACGC	1.72	0.837	1.38	1	0.572	1.91	1.06	1.71
CCTTACGGGTCAGTCCAGGTTATAGCATCGGAGT	2.69	3.23	3.53	0.751	2.55	4.66	0.627	1.12
CGAACTAGGTCATCCAGCACAGTGAATACATTGA	2.79	4	4.55	2.13	2.92	2.85	1.13	1.16
AGAACGAGGCCACGCTGAGTTGATAGCAGAGTAG	0.176	0.764	1.22	0.267	0.15	1.02	-0.00748	0.389
ATCTCTAGGTAAAGGTTCAGTGAATCCCGAGGAT	1.24	1.03	1.05	0.869	1.01	1.1	0.351	1.99
CGTCCAAGGTCAGCAGGTCAGGGAAAGCGACGTG	5.01	6.64	7.24	2.62	5.64	3.84	2.59	1.53

Sequence	PBM binding z-score [1]	PBM binding z-score [2]	PBM binding z-score [3]	PBM binding z-score [4]	PBM binding z-score [5]	PBM binding z-score [6]	PBM binding z-score [7]	PBM binding z-score [8]
ATCTCTAGGTAACAAGTACAGTGAAAGAGAGGAC	0.631	0.905	0.824	-0.118	0.349	1.12	0.739	0.41
TCTATTAGTGGATTAGGGCAACCGAAACAGCGGA	0.492	0.384	0.643	1.06	0.49	0.449	0.4	0.393
TATACAGGGTCAAAGGACAGAGTACGAATGTCGA	3.47	5.29	5.03	3.17	6.26	3.7	1.21	2.76
TGTCAAAGTTCAAAGGTAAGGTAAGTATCCACAC	3.83	6.22	6.55	4.48	7.16	3.5	0.924	4.14
TCATATAGGTAAACAGATGAAAGTCCGTAAGTTA	0.099	0.636	0.431	1.38	0.703	0.419	-0.0722	0.455
TCTTGTAGATCAACAAGAGGTTAAGAAAGATCGA	0.756	1.56	0.53	-0.00375	1.4	1.22	-0.94	-0.26
TCTCGTAGATCAATAGAGGTTAAGAAAGTGCGCT	0.966	0.48	0.249	0.754	1.19	2.07	-0.641	0.163
CGTCCAAGGTCGATGCTAGGTCAGTGAAAGCATT	3.05	4.58	2.78	1.32	1.41	3.28	1.45	1.09
TCTTGTACATCAACAGGAGGTTAAGAAAGATCGA	0.799	0.549	0.344	0.744	0.927	0.755	-0.281	0.136
CATGCTAGGTCAATGGTCAGCTAAAGCAGCTCGC	3.11	3.81	4.43	1.63	2.29	2.38	0.438	0.0964
TCGCCTAGGTCATTCAGGGGCCAGTATAGAAAGC	3.67	6.06	4.29	2.42	2.95	3.52	1	1.4
CAGCCTAAGTCAGGGCCAGTATAGGAGGAACGTT	0.00988	-0.148	-0.0459	-0.572	-0.223	-0.328	-0.317	-0.363
CCTACTGGGCAAAGGTCATTGATCAGTCAAAGCA	4.39	6.27	4.92	1.48	6.88	3.05	0.287	2.31
AGTCAAAGTTCAGGACGAGCTAACGTAAAGCACG	2.77	4.22	4.84	2.68	2.83	1.95	0.278	1.5
CCGACTGGGGCAAGGTTACCATGACGCACAGCCA	1.41	1.07	1.09	-0.669	1.13	1.21	0.0571	-0.0501
TTAACAAGGTGAGCTGAGGTCGTTGATCCAACTC	1.42	1.03	1.09	0.404	1.42	4.55	2.04	1.8
ATCTCTAGGTAGAGATAGTTCAGTGAATGCAAAT	0.368	0.166	0.357	-0.163	0.115	0.148	-0.22	0.338
GATACAGGCTCAAGGCCAGAGTACGCGTATTGAT	-0.491	-0.284	0.128	-0.619	-0.27	-0.479	-0.602	-0.14
